Our source for the Percent Effect values is ChEMBL document CHEMBL3988442, “University of Dundee, Small-Polar-MMV Screening Library” (2021).

In the experiment the target is T1, Aspartate--tRNA(Asp/Asn) ligase (Mycobacterium tuberculosis (strain ATCC 25618 / H37Rv)) (UniProt P9WFW3).
T1 sequence (whole entry): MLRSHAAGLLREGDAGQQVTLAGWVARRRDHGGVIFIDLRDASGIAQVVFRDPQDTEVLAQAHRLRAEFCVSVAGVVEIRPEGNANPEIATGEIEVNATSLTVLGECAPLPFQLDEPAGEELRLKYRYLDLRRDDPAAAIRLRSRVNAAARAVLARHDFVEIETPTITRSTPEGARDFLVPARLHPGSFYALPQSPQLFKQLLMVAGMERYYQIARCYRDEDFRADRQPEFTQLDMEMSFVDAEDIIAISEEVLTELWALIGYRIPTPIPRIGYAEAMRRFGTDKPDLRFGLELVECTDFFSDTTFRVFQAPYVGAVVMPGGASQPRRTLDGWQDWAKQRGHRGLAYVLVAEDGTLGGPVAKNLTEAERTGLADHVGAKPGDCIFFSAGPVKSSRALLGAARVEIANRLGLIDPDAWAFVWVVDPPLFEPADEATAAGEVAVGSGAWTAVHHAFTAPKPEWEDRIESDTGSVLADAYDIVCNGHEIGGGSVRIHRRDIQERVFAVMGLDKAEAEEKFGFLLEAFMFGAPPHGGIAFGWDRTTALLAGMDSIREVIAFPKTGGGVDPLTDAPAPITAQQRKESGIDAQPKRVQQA
The experiment is described as follows: Assay for Asp RNA synthetase-1 from Mycobacterium tuberculosis. More on the design: scale not given: in the data most compounds retested in dose-response had high values. The settings on record: 30 µM. In kind it is functional.
For the compound `Cc1csc([C@@H]2C[C@@H]3CCN(Cc4cnn(C)c4)C[C@H]3O2)n1`, the Percent Effect was -2.71%.

For `CN1CC(=O)N(c2cccc(F)c2)CC12CCN(Cc1cccnc1)C2` (stereo not given), the Percent Effect worked out at 2.03%.

In the case of `Cn1ncc2c1C(COCC1CC1)CN(Cc1ccc(F)cc1)C2` (stereo not given), the Percent Effect was -2.09%.

In the case of `O=C(Nc1nccs1)N1CCCC(N2CCNC2=O)C1` (stereo not given), the Percent Effect stood at 0.977%.

Regarding `N#CCCN(C(=O)CN1CCCC1Cc1ccccc1)c1ccccc1` (stereo not given), the Percent Effect stood at 2.91%.

Consider `COc1ccccc1N1CCC(CNCc2cccc(O)c2)C1` (stereo not given), for which the Percent Effect was found to be 2.22%.

For `Cc1cccc(OCCC(=O)N(C)CCC#N)c1C`, the Percent Effect came out at 0.839%.

As for `Cc1cccc(CN2CCC3(CCN(c4ccccn4)C3)C2=O)c1` (stereo not given), the Percent Effect amounted to 0.319%.

`CCN(Cc1ccc2c(c1)OCO2)Cc1nc(C)no1`: the Percent Effect is 4.08%.

Consider `Cc1nc([C@@H]2C[C@@H]3CCN(C(=O)c4occc4C)C[C@H]3O2)no1`, for which the Percent Effect was found to be 10.9%.

On to `CCc1nnc2n1CCN(C(=O)COCCc1ccccc1)C2`, for which the Percent Effect was found to be 3.29%.

Regarding `O=C(NCc1cccc(F)c1)N1CCC2(CC(=O)N(c3ccsc3)C2)C1` (stereo not given), the Percent Effect is -4.15%.

Regarding `Cc1ccc(CC(=O)N(C)CC2(O)CCN(c3ccccn3)C2)s1` (stereo not given), the Percent Effect worked out at 5.23%.

On to `O=C(NC1=NCCCN1c1ccc(Cl)cc1)c1cccc(Cl)c1`, for which the Percent Effect was 8.32%.

Regarding `O=C(c1ccccc1OCC1CC1)N1CCCC(n2ccnc2)C1` (stereo not given), the Percent Effect is 6.48%.

In the case of `CCc1cc(NCCc2ccc(O)cc2)n2nccc2n1`, the Percent Effect was found to be 5.69%.

For `CC(C)c1cc(NC(=O)c2ccc(NC3CC3)nc2)[nH]n1`, the Percent Effect was -1.67%.

In the case of `c1nc2n(n1)CC(NCc1nc(-c3ccsc3)no1)CC2` (stereo not given), the Percent Effect stood at 4.69%.

On to `CC(=O)N1CCCCC1c1cc(C(=O)N2CCOCC2)[nH]n1` (stereo not given), for which the Percent Effect is -0.551%.

Consider `Cc1cnn(CCNCC(O)COc2c(C)ccc(C)c2C)c1` (stereo not given), for which the Percent Effect was 1.91%.

As to `CC(C)c1nnc2ccc(N3CCC(C(N)=O)CC3)nn12`, the Percent Effect was -3.92%.

As for `O=C(NCCn1ccnc1)c1cccc(F)c1`, the Percent Effect was 3.65%.

In the case of `CCc1nc(C2CCCN2C(=O)c2nc(C)n3ccccc23)no1` (stereo not given), the Percent Effect was -1.96%.

For `Cc1cc(CNC(=O)NC(C)c2ccncc2)no1` (stereo not given), the Percent Effect worked out at 7.94%.

With `Cc1nc2ccnn2c(C)c1CCC(=O)N1CCN(C2CC2)CC1`, the Percent Effect came out at 3.26%.

Consider `Cc1cc(CN2CCCC2c2c(C)nn(C)c2Cl)no1` (stereo not given), for which the Percent Effect is -1.57%.

Turning to `Cc1ccc(NC(=O)c2n[nH]c(-n3cnnc3)n2)cc1C`, the Percent Effect was 4.15%.

For `O=C(NCC1CCN(Cc2ccsc2)CC1)NC1CC1`, the Percent Effect stood at 4.04%.

Regarding `CN(C)C(=O)CO[C@H]1CN(Cc2ccc(F)cc2)[C@@H]2CCCO[C@H]12`, the Percent Effect turned out to be 5.68%.

Regarding `CS(=O)(=O)CCC(=O)N1CCC2(CCCN(C3CCOCC3)C2=O)C1` (stereo not given), the Percent Effect stood at 3.37%.

Regarding `Cc1cc(Nc2nc(C)cs2)nc(C2CCCCN2CCO)n1` (stereo not given), the Percent Effect was 0.7%.

Take `Cc1ccc(NC(=O)N2C[C@H]3CC[C@@H]2CN(Cc2cscn2)C3)cc1`: the Percent Effect is -2.57%.

`CN(CCNC(=O)NCc1ccncc1)C1CCCC1`: the Percent Effect was -2.09%.

For the compound `O=C(CN1CCOC(Cn2cccn2)C1)NCc1cccs1` (stereo not given), the Percent Effect is -1.46%.

Consider `CCc1ccc(C(=O)N2CCN(CCS(C)(=O)=O)CC2)o1`, for which the Percent Effect was -3.52%.

Regarding `CCCn1c(C)c(CC(=O)NC)c2c1CC(C)(C)CC2=O`, the Percent Effect is -1.07%.

Regarding `CC1CCN(S(=O)(=O)NCC2CCOc3ccccc3C2)CC1` (stereo not given), the Percent Effect amounted to 0.0297%.

On to `CCOCC1CN(S(C)(=O)=O)Cc2cnn(C)c21` (stereo not given), for which the Percent Effect is -0.204%.

Turning to `O=C(NCc1ccco1)C1CCCN1Cc1nc(-c2ccco2)no1` (stereo not given), the Percent Effect amounted to 3.58%.

As for `COc1ccccc1OCCC(=O)N1CCCC1Cn1cc(C)cn1` (stereo not given), the Percent Effect is -0.922%.
